{"source": "PubChem BioAssay (NCATS)", "note": "Values joined by “and” are separate entries in the source; they are usually repeats but may differ in a detail not shown here. Identical values can stand only once. Records with an inconclusive call do not appear. Active and inactive are the calls of the source. Unless noted, calls come from the whole dose curve.", "data": [{"target": "Retinoic acid receptor RXR-alpha (Homo sapiens) (UniProt P19793)", "sequence (P19793 whole entry, looked up)": "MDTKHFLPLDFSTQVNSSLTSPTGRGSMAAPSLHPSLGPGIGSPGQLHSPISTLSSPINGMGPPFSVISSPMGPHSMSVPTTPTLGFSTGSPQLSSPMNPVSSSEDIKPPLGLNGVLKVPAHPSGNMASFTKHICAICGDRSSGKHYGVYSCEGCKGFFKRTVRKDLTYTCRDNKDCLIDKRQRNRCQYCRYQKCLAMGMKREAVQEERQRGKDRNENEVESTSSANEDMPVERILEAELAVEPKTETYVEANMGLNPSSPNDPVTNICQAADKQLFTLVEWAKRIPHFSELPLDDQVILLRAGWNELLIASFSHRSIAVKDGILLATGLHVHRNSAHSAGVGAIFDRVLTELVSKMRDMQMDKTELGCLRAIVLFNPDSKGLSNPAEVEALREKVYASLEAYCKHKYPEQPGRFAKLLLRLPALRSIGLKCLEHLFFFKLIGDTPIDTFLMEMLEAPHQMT", "assay": "qHTS assay for small molecule agonists of retinoid X receptor alpha signaling (AID 588544);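 note: 0% = DMSO basal wells and 100% = reference agonist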", "settings": "HEK293T RXRa-UAS-bla, beta-lactamase reporter, 18 h; series mostly up to 76.7 µM", "values": [{"smiles": "COCC(=O)N(c1c(C)cccc1C)C(C)C(=O)OC", "note": "(stereo not given)", "outcome": "inactive"}, {"smiles": "Oc1c(Br)cc(Br)cc1Br", "outcome": "inactive"}, {"smiles": "CNC(=O)Oc1cccc2ccccc12", "outcome": "inactive"}, {"smiles": "C=CCOC(Cn1ccnc1)c1ccc(Cl)cc1Cl", "note": "(stereo not given)", "outcome": "inactive"}, {"smiles": "COP(=O)(OC)OC=C(Cl)Cl", "outcome": "inactive"}, {"smiles": "O=c1n(Cl)c(=O)n(Cl)c(=O)n1Cl", "outcome": "inactive"}, {"smiles": "O=C(NC(=O)c1c(F)cccc1F)Nc1cc(Cl)c(OC(F)(F)C(F)C(F)(F)F)cc1Cl", "note": "(stereo not given)", "outcome": "inactive"}, {"smiles": "CCNc1nc(Cl)nc(NCC)n1", "outcome": "inactive"}, {"smiles": "CCCCCCCCC(=O)NCc1ccc(O)c(OC)c1", "outcome": "inactive"}, {"smiles": "C[C@H]1C(=O)O[C@@H]2CCN3CC=C(COC(=O)[C@](C)(O)[C@]1(C)O)[C@H]23", "outcome": "inactive"}, {"smiles": "C[C@@H]1C[C@@H]([C@H](O)CC2CC(=O)NC(=O)C2)C(=O)[C@@H](C)C1", "outcome": "inactive"}]}, {"target": "Thyroid hormone receptor beta (Homo sapiens) (UniProt P10828)", "sequence (P10828 whole entry, looked up)": "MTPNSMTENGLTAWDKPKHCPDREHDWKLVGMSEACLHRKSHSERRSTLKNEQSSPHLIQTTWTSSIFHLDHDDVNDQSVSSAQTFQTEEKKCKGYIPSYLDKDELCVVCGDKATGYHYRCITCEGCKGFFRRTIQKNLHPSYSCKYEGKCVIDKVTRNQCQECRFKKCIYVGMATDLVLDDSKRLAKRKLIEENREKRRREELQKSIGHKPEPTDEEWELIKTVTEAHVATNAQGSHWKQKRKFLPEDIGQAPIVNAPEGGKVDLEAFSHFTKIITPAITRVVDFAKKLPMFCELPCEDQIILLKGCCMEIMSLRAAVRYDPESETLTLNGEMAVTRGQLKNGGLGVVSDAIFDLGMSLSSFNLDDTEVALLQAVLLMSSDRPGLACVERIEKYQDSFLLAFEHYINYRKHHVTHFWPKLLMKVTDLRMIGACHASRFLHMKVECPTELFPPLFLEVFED", "assay": "qHTS assay for small molecule agonists of thyroid hormone receptor beta signaling (AID 588545);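 note: 0% = DMSO only and 100% = 10 nM T3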", "settings": "TR-UAS-bla GripTite HEK 293, beta-lactamase ratio, agonist mode, 18 h, percent of T3 response, DMSO as zero; series mostly up to 76.7 µM", "method_in_brief": "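TR-UAS-bla GripTite HEK 293 cells (2500/well, medium with 2% charcoal/dextran FBS) were treated in agonist mode for 18 h at 37 C, titrated. Beta-lactamase was read by CCF4 ratio after 2 h; normalized to 10 nM T3 (100%) and DMSO, Hill-fitted for EC50 and efficacy.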", "values": [{"smiles": "Oc1c(Br)cc(Br)cc1Br", "outcome": "inactive"}, {"smiles": "CNC(=O)Oc1cccc2ccccc12", "outcome": "inactive"}, {"smiles": "C=CCOC(Cn1ccnc1)c1ccc(Cl)cc1Cl", "note": "(stereo not given)", "outcome": "inactive"}, {"smiles": "COP(=O)(OC)OC=C(Cl)Cl", "outcome": "inactive"}, {"smiles": "O=c1n(Cl)c(=O)n(Cl)c(=O)n1Cl", "outcome": "inactive"}, {"smiles": "O=C(NC(=O)c1c(F)cccc1F)Nc1cc(Cl)c(OC(F)(F)C(F)C(F)(F)F)cc1Cl", "note": "(stereo not given)", "outcome": "inactive"}, {"smiles": "N#Cc1nn(-c2c(Cl)cc(C(F)(F)F)cc2Cl)c(N)c1S(=O)C(F)(F)F", "note": "(stereo not given)", "outcome": "inactive"}, {"smiles": "CCC(=O)O[C@H]1CC[C@H]2[C@@H]3CCC4=CC(=O)CC[C@]4(C)[C@H]3CC[C@]12C", "outcome": "inactive"}, {"smiles": "CN(C)C(=S)SSC(=S)N(C)C", "outcome": "inactive"}, {"smiles": "O=C(CCl)c1ccc(Cl)cc1Cl", "outcome": "inactive"}, {"smiles": "CCOP(=S)(OCC)O/N=C(\\C#N)c1ccccc1", "outcome": "inactive"}, {"smiles": "CCNc1nc(Cl)nc(NCC)n1", "outcome": "inactive"}, {"smiles": "CCCCCCCCC(=O)NCc1ccc(O)c(OC)c1", "outcome": "inactive"}, {"smiles": "COP(=O)(OC)C(O)C(Cl)(Cl)Cl", "note": "(stereo not given)", "outcome": "inactive"}, {"smiles": "C[C@@H]1C[C@@H]([C@H](O)CC2CC(=O)NC(=O)C2)C(=O)[C@@H](C)C1", "outcome": "inactive"}]}, {"test_system": "not listed separately", "assay": "qHTS assay for small molecule antagonists of retinoid X receptor alpha signaling (AID 588546; active = well fitted inhibition curve with a large enough effect in the signal ratio, with a control signal flat, not every such curve was filed as active; the % refers to the signal ratio; note: potency is the fitted concentration of half-maximal effect; for max response: % is set by controls: 0 for no effect and ±100 for the full control effect)", "settings": "HEK293T RXRa-UAS-bla, beta-lactamase ratio, antagonist mode; measured here: W530 green channel, cytotoxicity proxy", "method_in_brief": "(§1)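 Beta-lactamase reporter inhibition, read as CCF4 fluorescence ratio (ex 405, em 460/530 nm) after 2 h at RT. HEK293T UAS-bla cells, 2500/well, were stimulated with 9-cis-RA at 500 or 100 nM final alongside test compound for 18 h at 37 C.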", "values": [{"smiles": "COCC(=O)N(c1c(C)cccc1C)C(C)C(=O)OC", "note": "(stereo not given)", "max response": "1.9%"}, {"smiles": "Oc1c(Br)cc(Br)cc1Br", "max response": "9.85% and -7.56%"}, {"smiles": "CNC(=O)Oc1cccc2ccccc12", "max response": "-8.18% and 5.92%"}, {"smiles": "COP(=S)(OC)Oc1ccc(Sc2ccc(OP(=S)(OC)OC)cc2)cc1", "max response": "-1.68%"}, {"smiles": "C=CCOC(Cn1ccnc1)c1ccc(Cl)cc1Cl", "note": "(stereo not given)", "max response": "-20.1% and -17.9%"}, {"smiles": "COP(=O)(OC)OC=C(Cl)Cl", "max response": "-12% and -6.53% and -17.3%"}, {"smiles": "Oc1ccc(Cl)cc1Cc1cc(Cl)ccc1O", "max response": "-8.06%"}, {"smiles": "Cc1ccc(N=CN(C)C=Nc2ccc(C)cc2C)c(C)c1", "max response": "-10.6%"}, {"smiles": "O=c1n(Cl)c(=O)n(Cl)c(=O)n1Cl", "max response": "-7.37%"}, {"smiles": "O=C(NC(=O)c1c(F)cccc1F)Nc1cc(Cl)c(OC(F)(F)C(F)C(F)(F)F)cc1Cl", "note": "(stereo not given)", "max response": "-7.96%"}, {"smiles": "O=C(Nc1ccc(Cl)cc1)Nc1ccc(Cl)c(Cl)c1", "max response": "-4.96%"}, {"smiles": "CCC(=O)O[C@H]1CC[C@H]2[C@@H]3CCC4=CC(=O)CC[C@]4(C)[C@H]3CC[C@]12C", "max response": "1.48%"}, {"smiles": "CN(C)C(=S)SSC(=S)N(C)C", "max response": "18.1%"}, {"smiles": "CC[n+]1c(-c2ccccc2)c2cc(N)ccc2c2ccc(N)cc21", "max response": "-17.9%"}, {"smiles": "CCNc1nc(Cl)nc(NCC)n1", "max response": "-7.93%"}, {"smiles": "CCCCCCCCC(=O)NCc1ccc(O)c(OC)c1", "max response": "-4.12%"}, {"smiles": "C[C@H]1C(=O)O[C@@H]2CCN3CC=C(COC(=O)[C@](C)(O)[C@]1(C)O)[C@H]23", "max response": "-18.5%"}]}, {"target": "Retinoic acid receptor RXR-alpha (Homo sapiens) (UniProt P19793)", "assay": "qHTS assay for small molecule antagonists of retinoid X receptor alpha signaling (AID 588546)", "settings": "HEK293T RXRa-UAS-bla, beta-lactamase ratio, antagonist mode", "method_in_brief": "as §1", "values": [{"smiles": "COCC(=O)N(c1c(C)cccc1C)C(C)C(=O)OC", "note": "(stereo not given)", "max response": "-3.83% (inactive)"}, {"smiles": "Oc1c(Br)cc(Br)cc1Br", "max response": "-6.81% (inactive) and -18.8% (inactive)"}, {"smiles": "CNC(=O)Oc1cccc2ccccc12", "max response": "8.76% (inactive) and -2.97% (inactive)"}, {"smiles": "COP(=S)(OC)Oc1ccc(Sc2ccc(OP(=S)(OC)OC)cc2)cc1", "max response": "-19.4% (inactive)"}, {"smiles": "C=CCOC(Cn1ccnc1)c1ccc(Cl)cc1Cl", "note": "(stereo not given)", "max response": "-20.3% (inactive) and -31.1% (inactive)"}, {"smiles": "COP(=O)(OC)OC=C(Cl)Cl", "max response": "5.84% (inactive) and -9.46% (inactive) and -14.2% (inactive)"}, {"smiles": "Oc1ccc(Cl)cc1Cc1cc(Cl)ccc1O", "Potency": "14.1 µM (active)"}, {"smiles": "Cc1ccc(N=CN(C)C=Nc2ccc(C)cc2C)c(C)c1", "max response": "-33.7% (inactive)"}, {"smiles": "O=c1n(Cl)c(=O)n(Cl)c(=O)n1Cl", "max response": "2.47% (inactive)"}, {"smiles": "O=C(NC(=O)c1c(F)cccc1F)Nc1cc(Cl)c(OC(F)(F)C(F)C(F)(F)F)cc1Cl", "note": "(stereo not given)", "max response": "-7.55% (inactive)"}, {"smiles": "O=C(Nc1ccc(Cl)cc1)Nc1ccc(Cl)c(Cl)c1", "Potency": "10 µM (active)"}, {"smiles": "CCC(=O)O[C@H]1CC[C@H]2[C@@H]3CCC4=CC(=O)CC[C@]4(C)[C@H]3CC[C@]12C", "max response": "-0.425% (inactive)"}, {"smiles": "CN(C)C(=S)SSC(=S)N(C)C", "Potency": "44.7 µM (active)"}, {"smiles": "CC[n+]1c(-c2ccccc2)c2cc(N)ccc2c2ccc(N)cc21", "Potency": "8.91 µM (active)"}, {"smiles": "CCNc1nc(Cl)nc(NCC)n1", "max response": "2.68% (inactive)"}, {"smiles": "CCCCCCCCC(=O)NCc1ccc(O)c(OC)c1", "max response": "-5.69% (inactive)"}, {"smiles": "C[C@H]1C(=O)O[C@@H]2CCN3CC=C(COC(=O)[C@](C)(O)[C@]1(C)O)[C@H]23", "max response": "-1.01% (inactive)"}]}]}
